A selection: hits, their analogues and other compounds. The true share with any hit is near 0.9%.
BioA inh: BioA (M. tuberculosis) enzyme inhibition. purified M. tuberculosis BioA enzyme, plate reader. inhibition, % at 9.99 µM. 0.096% of 360,000 active. AID 602481; in the data active = inhibition above about 40%; inconclusive = no clear call, values can overlap the other calls
ugtP null kill: compounds lethal to S. aureus RN4220 ugtP deletion mutant; growth inhibition, % (concentration not given with the values); OD600 growth, 16 h; 0.54% of 330,000 active; AID 1259309; in the data active = growth inhibition above about 68%
Mtb betalactam: beta-lactam sensitization of Mtb H37Rv | M. tuberculosis H37Rv growth with meropenem, percent inhibition | inhibition, % at 25 µM | AID 434955 | 0.27% of 330,000 active; call rule not given here;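 note: growth measured after seven days incubation then overnight dye step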
Sa RN4220 lethal: kills Staphylococcus aureus RN4220. S. aureus RN4220 growth, OD600, 16 h. inhibition, % (test concentration not listed). 0.33% of 330,000 active; in the data active = inhibition above about 85%
PfHsp40 yeast: compounds rescuing yeast from Plasmodium falciparum HSP40 toxicity; S. cerevisiae expressing PfHsp40, growth rescue, ATP luminescence; AID 504582; growth rescue, % at 12.5 µM; 0.68% of 340,000 active; in the data active = growth rescue above about 28%, passing the limit was not always enough; inconclusive = no clear call, values can overlap the other calls;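 note: yeast W303a lacking pdr1 and pdr3 grown in galactose medium; growth measured after three days at 30 °C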
Hits are given with their value; . = inactive; ? = inconclusive; / = no result shown.

SMILES | BioA inh | ugtP null kill | Mtb betalactam | Sa RN4220 lethal | PfHsp40 yeast
COc1ccc(-c2cc(-c3cc(OC)ccc3O)[nH]n2)cc1 | . | . | . | . | ?
O=C(CC(NS(=O)(=O)c1ccc(Cl)cc1)c1ccco1)NCc1ccco1 (stereo not given) | . | . | . | . | .
O=C(NC(c1ccccc1)C1CC1C(=O)NCc1ccccn1)OCc1ccccc1 (stereo not given) | / | . | / | . | /
O=C(c1ccccc1)c1ccc(Cn2cc(-c3ccccc3)nn2)cc1 | . | . | . | . | 723
CCCc1nc(SCC(=O)N2CCC(Cc3ccccc3)CC2)c2c(=O)n(C)c(=O)n(C)c2n1 | . | . | . | . | 184
CC(=O)NN1C(=O)c2ccccc2NC1c1ccc([N+](=O)[O-])o1 (stereo not given) | . | . | . | . | .
CC(C)(C)OC(=O)CC1CC=CCC(CC(=O)N(CCO)Cc2ccccc2)C(=O)NC(C(C)(C)C)COC1=O (stereo not given) | / | . | / | . | /
Cc1cccc(NC(=S)NNC(=O)c2csc3c2CCCC3)c1 | . | . | . | . | 140.7
O=[N+]([O-])c1ccccc1C=NNc1nnc(-c2ccccc2)c(-c2ccccc2)n1 | / | . | / | . | /
O=C(COC(=O)CCCNC(=O)c1ccc(Cl)cc1)Nc1cc(Cl)c(Cl)cc1Cl | . | . | . | . | .
Cc1cc(C)c2nc(NNC(=O)c3ccc(S(=O)(=O)N4CCCC(C)C4)cc3)sc2c1 (stereo not given) | . | . | . | . | 97
Cc1onc(-c2c(F)cccc2Cl)c1C(=O)NC1C(=O)N2C1SC(C)(C)C2C(=O)O (stereo not given) | / | 100 | / | 100 | /
COc1ccc(C2CC=C(C(=O)O)C(c3ccc(F)cc3)N2S(=O)(=O)c2ccc(Cl)cc2)cc1 (stereo not given) | / | . | / | . | /
COc1cc(C=C(NC(=O)c2ccccc2Cl)C(=O)O)cc(OC)c1OC | / | . | / | . | /
ClCCN(CCCl)c1ccc(C=NNc2ncccn2)cc1 | . | . | / | . | 35
Cc1ccc(OCC(=O)Nc2nc(-c3ccccn3)cs2)c(C)c1 | . | . | . | . | 54
CCCc1ccc(C(C)NC(=S)NC2CCCCC2)cc1 (stereo not given) | . | . | . | . | 159
Cc1ccc([C@@H]2CC=C(C(=O)O)[C@H](c3ccc(Br)cc3)N2S(=O)(=O)c2ccccc2C)cc1 | . | . | . | . | 318
Cc1cc(C)c(N=Cc2c(O)c3ccccc3oc2=O)c(C)c1 | . | . | . | . | 66
CCCc1cc(=O)oc2c(CNc3ccc(OCC)cc3)c(O)ccc12 | . | . | . | . | 47.7
COC(=O)c1cccc(C23CC4(C2)C(CN(Cc2cccnc2)C4c2ccccc2)C3c2ccc(Cl)nc2)c1 (stereo not given) | / | . | / | . | /
CN1C(=O)C2C(C=Cc3ccccc3)N3C(=O)CN(Cc4ccccn4)C(=O)[C@@]3(Cc3ccccc3)C2C1=O (stereo not given in full) | / | . | / | . | /
Cc1ccc(S(=O)(=O)N2C(c3ccc(Cl)c(Cl)c3)CC=C(C(=O)O)C2c2ccccc2)cc1 (stereo not given) | / | 90 | / | . | /
CCOC1OC(C(=O)N2CCN(Cc3ccc4c(c3)OCO4)CC2)=CC(C2CC2)C1CCCO (stereo not given) | / | . | / | . | /
CCN(CC)c1ccc(C=C2NC(=O)NC2=O)cc1 | / | . | / | . | /
SMILES | BioA inh | ugtP null kill | Mtb betalactam | Sa RN4220 lethal | PfHsp40 yeast
CC=CC(=O)Nc1cccc(C2=NOC3(C2)CC(C(N)=O)N(C(=O)C=CCC)C3)c1 (stereo not given) | / | . | / | . | /
Cc1cccc(C(=O)O/N=C(\N)Cc2cccc3ccccc23)c1 | . | . | . | . | 300
CC1CN(C(C)CO)C(=O)c2cccc(NC(=O)Nc3ccc(C(F)(F)F)cc3)c2OC1CN(C)S(C)(=O)=O (stereo not given) | / | . | / | . | /
Oc1nc(Nc2cccc(Cl)c2)sc1/C=C1\C=Nc2ccccc21 | . | 100 | . | 100 | .
CC(NC(=O)c1[nH]cnc1C(=O)Nc1nccs1)c1ccccc1 (stereo not given) | / | . | / | . | /
Oc1ccc(CN2CCN(Cc3ccccc3)CC2)c2cccnc12 | . | . | . | . | .
CC(=NNc1ccccn1)c1ccc(OC(F)F)cc1 | / | 93 | / | . | /
O=[N+]([O-])c1cc(C(F)(F)F)ccc1NCCCCNS(=O)(=O)c1ccc(Cl)cc1 | . | . | . | . | .
CCn1c(SCc2ccccc2Cl)nc2ccccc21 | . | 91.2 | . | . | .
CCOC1OC(C(N)=O)=CC(c2coc3ccccc3c2=O)C1CCCO (stereo not given) | / | . | / | . | /
O=C(CC(=O)c1c(F)cccc1Cl)c1ccccc1O | . | . | . | . | 112
COC1CCCN(Cc2c(C(=O)N3CCc4ccccc4C3)nc3ccc(Cl)cn23)C1 (stereo not given) | . | . | . | . | .
O=c1cc2oc3cc(O)c(O)cc3c(-c3ccccc3O)c-2cc1O | / | . | / | . | .
CC(=O)NCCc1c(C)n(Cc2ccccc2)c2ccccc12 | . | . | . | . | 64
CCCCSc1nc(C)cc(SCC(=O)N/N=C/c2cccc(OC)c2O)n1 | . | / | . | / | 103.5
Oc1c(Cl)c(Cl)c(Cl)c(Cl)c1Cl | . | 100 | . | 100 | 298
Cn1c(SCC=Cc2ccccc2)nnc1-c1cnccn1 | / | . | / | . | /
CC(C)(C)OC(=O)C[C@H]1C/C=C\C[C@H](CC(=O)NCCO)C(=O)N2CCC[C@@H]2COC1=O | . | / | . | / | 41
CC(C)COc1ccc(-c2nn(-c3ccccc3)cc2/C=C2/SC(=S)N(CC(=O)O)C2=O)cc1 | . | . | . | 98 | .
COc1cc(NS(=O)(=O)c2ccc(Nc3nc(-c4ccccn4)cs3)cc2)nc(OC)n1 | / | 89.5 | . | . | .
CC1=C(C(=O)O)N2C(=O)C(NC(=O)Cc3ccccc3)C2SC1 (stereo not given) | . | . | . | . | .
CCOc1cccc(/C=N/NC(=S)Nc2cc(S(=O)(=O)N3CCOCC3)ccc2N2CCOCC2)c1O | / | / | . | / | 60
O=C(/C=C/c1ccccc1)c1cc(Br)ccc(=O)c1O | . | 99 | . | 99 | 332
O=C(Nc1cc(Cl)cc(Cl)c1)C1CCCC1 | . | . | . | . | 70
C/C(=N\Nc1ncc(Cl)cc1Cl)c1ccc(OC(F)F)cc1 | . | / | . | / | .
Cc1ccc(S(=O)(=O)N2[C@@H](c3ccccc3)C(C(=O)O)=CC[C@H]2c2ccc(Cl)c(Cl)c2)cc1 | . | / | . | / | .
CCCCCc1ccc(-c2cn(Cc3ccc(C(=O)c4ccccc4)cc3)nn2)cc1 | . | . | . | . | .
CN1CCN(c2ccc(NC(=O)c3ccc([N+](=O)[O-])o3)cc2Cl)CC1 | . | 100.7 | . | 99.3 | .
O=C(Cc1cccs1)Nc1ccc(Cl)cc1 | . | . | . | . | .
Cc1cc(O)c2c(c1)C(=O)C13C(=C2O)C(=O)[C@H]2[C@@H](O)[C@@H]1[C@H]1[C@H](O)[C@@H]3C(=O)C3=C(O)c4c(O)cc(C)cc4C(=O)C312 (stereo not given in full) | . | 97 | . | 98 | 282

Bioassay records deposited in PubChem by several laboratories.
